# High-throughput results (PubChem BioAssay)
# Sampled rows, rich in hits. Any-hit rate of the full collection: about 3.2%.
# bovine MsrA act – bovine MsrA enzyme activators, primary screen, biochemical, absorbance, HTS | Methionine sulfoxide reductase A (Bos taurus) | purified bovine MsrA, absorbance read-out | activation, % at 10.6 µM | 0.3% of 360,000 active | AID 602163, 2012; in the data active = activation above about 7.5%;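 also: 0% = vehicle and 100% = reference activator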
# NadD block – inhibitors of S. aureus NadD, primary screen, biochemical, colorimetric, uHTS. purified NadD enzyme, colorimetric absorbance read-out. inhibition, % at 20 µM. 0.78% of 360,000 active; in the data active = inhibition above about 26%
# DAGLB inh – DAGLB lipase inhibitors, primary screen, biochemical, fluorescence, HTS. inhibition, % at 5.17 µM. HEK293T DAGLB membrane lysate, EnzChek fluorogenic substrate. 0.059% of 340,000 active. AID 504411, 2011; in the data active = inhibition above about 34%;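 also: 0% = enzyme with vehicle and 100% = wells lacking enzyme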
# rCAG RNA binder – binders of r(CAG) RNA repeats, primary screen, biochemical, fluorescence | 1.3% of 370,000 active | inhibition, % at 3 µM | r(CAG) RNA repeat, TO-PRO-1 dye displacement fluorescence | AID 651821, 2012;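 active = inhibition above the plate cutoff, the mean of all test compounds on that plate plus 3 SD, cut at about 35% in these data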;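 also: 0% = DMSO alone and 100% = 100 µM mitoxantrone as full dye displacement; higher means more dye released from RNA so lower well fluorescence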
# MsrA inh – bovine MsrA enzyme inhibitors, primary screen, biochemical, absorbance, HTS. purified bovine MsrA, absorbance read-out. AID 651718, 2012. 0.75% of 360,000 active. inhibition, % at 15.5 µM; in the data active = inhibition above about 4.5%;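 also: 0% = vehicle wells with enzyme and 100% = reference inhibitor wells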
# Pemphigus Ab inh – inhibitors of pemphigus antibody binding to DSG3, primary screen, biochemical, bead-based, flow cytometry, scFv-GFP | binding (percent of control), % at 10 µM | DSG3-coupled beads, scFv-anti-DSG3-GFP binding; stronger effect = lower value | Desmoglein-3 (Homo sapiens), P32926 | AID 588358, 2011 | 0.48% of 310,000 active;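 active = binding more than 3 SD below its plate's average and above zero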;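 also: hits lower antibody fragment binding to DSG3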
# Target sequence (P32926 whole entry, looked up, the tested form may be a part): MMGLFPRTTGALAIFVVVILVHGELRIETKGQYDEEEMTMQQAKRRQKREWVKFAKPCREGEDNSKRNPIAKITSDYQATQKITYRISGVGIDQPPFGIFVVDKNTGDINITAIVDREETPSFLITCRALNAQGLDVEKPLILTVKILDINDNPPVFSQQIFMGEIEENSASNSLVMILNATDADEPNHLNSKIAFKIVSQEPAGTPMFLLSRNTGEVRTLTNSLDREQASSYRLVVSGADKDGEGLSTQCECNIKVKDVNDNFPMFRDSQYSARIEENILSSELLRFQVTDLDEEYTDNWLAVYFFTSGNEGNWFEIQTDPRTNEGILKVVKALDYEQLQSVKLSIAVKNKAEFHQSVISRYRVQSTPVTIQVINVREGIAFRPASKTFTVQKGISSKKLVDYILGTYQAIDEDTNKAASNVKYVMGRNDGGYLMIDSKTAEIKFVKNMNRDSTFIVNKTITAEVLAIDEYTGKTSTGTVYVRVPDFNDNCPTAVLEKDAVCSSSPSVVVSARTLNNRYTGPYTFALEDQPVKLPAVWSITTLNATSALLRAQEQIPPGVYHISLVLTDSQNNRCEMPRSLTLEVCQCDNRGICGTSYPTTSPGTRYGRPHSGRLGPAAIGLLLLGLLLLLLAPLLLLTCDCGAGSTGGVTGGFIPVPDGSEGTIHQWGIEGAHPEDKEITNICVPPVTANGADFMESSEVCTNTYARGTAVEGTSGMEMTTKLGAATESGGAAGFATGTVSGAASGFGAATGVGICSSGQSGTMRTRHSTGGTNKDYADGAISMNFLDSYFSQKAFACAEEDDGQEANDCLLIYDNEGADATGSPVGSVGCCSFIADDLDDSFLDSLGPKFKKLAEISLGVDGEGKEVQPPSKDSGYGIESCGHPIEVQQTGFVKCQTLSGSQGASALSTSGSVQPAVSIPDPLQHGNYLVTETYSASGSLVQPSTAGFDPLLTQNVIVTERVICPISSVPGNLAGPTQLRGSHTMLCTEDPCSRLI
# NadD inh conf – inhibitors of S. aureus NadD, confirmation, biochemical, colorimetric, single concentration; shares compounds with NadD block; purified S. aureus NadD, colorimetric enzyme assay; inhibition, % at 20 µM; 13% of 2,000 active; in the data active = inhibition mostly above about 42%, no sharp cut-off; inactive = mostly below about 42%
# Active calls of the source: *; . = no result shown.
SMILES,bovine MsrA act,NadD block,DAGLB inh,rCAG RNA binder,MsrA inh,Pemphigus Ab inh,NadD inh conf
COc1ccccc1-n1c(SCC(=O)NC2CCS(=O)(=O)C2)nc2cc([N+](=O)[O-])ccc21 (stereo not drawn),-2.7,2.7,1.6,-1.1,2.1,106.5,.
Cc1ccc(NC(=O)CN2C(=O)CCSc3ccccc32)cc1C,.,.,.,3.9,.,.,.
O=C1NC[C@H](Cc2ccccc2)N(C[C@H]2CCCN2C[C@H](Cc2ccccc2)N2C[C@H](Cc3ccc(O)cc3)N(CC3CCCCCC3)C(=O)C2=O)C1=O,2.9,30.8*,10.9,12.4,-0.8,102.2,47.7*
NC(=O)[C@@H]1CC2(CC(c3cccc(NC(=O)CC(c4ccccc4)c4ccccc4)c3)=NO2)CN1C(=O)c1ccc(Cl)cc1 (stereo partly drawn),-3.9,31.6*,-1.1,23.0,-0.7,90.7,23.1
CCCCNC(=O)C1c2ccccc2OCC(=O)N1CCc1ccc(OC)c(OC)c1 (stereo not drawn),-3.9,3.8,.,-0.9,-0.1,.,.
O=C(C=Cc1ccc2c(c1)OCO2)c1ccccc1,-3.9,-4.2,-10.5,0.6,1.6,95.0,.
c1ccc(-c2nn(-c3ccccc3)[n+](-c3ccccc3)n2)cc1,1.2,-3.1,-0.6,-1.3,-0.5,90.6,.
COc1ccc(/C=C/C(=O)NC(=S)NNC(=O)[C@H]2C[C@@H]2c2ccccc2)cc1OC,0.6,58.6*,10.3,12.2,0.5,.,13.0
Oc1nc(Nc2ccc(Cl)cc2Cl)sc1/C=C1\C=Nc2ccccc21,-5.2,41.7*,3.1,17.0,0.1,101.6,0.1
CN(C)c1ccnc2c[cH-]cc12.[Fe].c1ccc(-[c-]2[c-](-c3ccccc3)[c-](-c3ccccc3)[c-](-c3ccccc3)[c-]2-c2ccccc2)cc1 (stereo not drawn),-4.0,29.5*,1.8,7.3,-0.1,99.3,-8.4
CCOC(=O)[C@@]12CCC3=C1N(CCC3)C(=O)[C@H](CC(=O)NCc1ccc(C)o1)C2,.,.,.,-0.4,.,.,.
FC(F)(F)c1ccc(CN2C[C@@H]3C(c4ccc(C(F)(F)F)cc4)C4(c5cccnc5)CC3(C4)[C@H]2c2ccccc2)cc1 (stereo partly drawn),-3.6,37.6*,-4.1,-1.2,-0.3,99.8,21.9
COc1ccc(NS(=O)(=O)c2cc(NC(=O)/C=C/c3cc(OC)ccc3OC)ccc2N2CCCCC2)cc1,0.0,38.9*,-3.6,2.7,0.1,89.4,12.7
CC1CCc2c(sc3ncnc(SCC(=O)Nc4ccc(C(=O)O)cc4)c23)C1 (stereo not drawn),-0.8,10.9,-0.2,1.8,-1.3,108.4,.
COc1cc(C(=O)N2CCCC(c3cc(C(=O)NCc4ccccc4)no3)C2)cc(OC)c1C (stereo not drawn),-1.4,-5.8,.,2.2,-0.8,.,.
CCOC(=O)c1cnc(-n2nc(C)cc2C)nc1NNc1nc(C)cc(C)n1,-6.0,-0.6,-1.2,-2.2,-0.5,97.3,.
O=C(NCc1ccccc1)OCCCN1C(=O)CCC12CCCCC2,.,.,.,0.1,.,.,.
COc1ccc(NC(=O)Nc2ccc3c(c2)C(=O)N([C@H](C)CO)C[C@H](C)[C@@H](CN(C)C(=O)Nc2ccc(OC)cc2)O3)cc1,-1.8,7.5,4.3,7.4,0.5,102.8,.
CCOc1ccccc1Nc1nc(-c2sc(NC(=O)c3cccc(Cl)c3)nc2C)cs1,-3.4,55.3*,3.6,22.3,0.5,94.3,-0.2
CCc1ccccc1OCC(=O)Nc1cc(S(=O)(=O)N(CC)CC)ccc1N1CCOCC1,0.6,3.7,-3.0,0.1,-0.4,95.1,.
Cc1cc(C)n2nc(-c3ccsc3-n3c(C)ccc3C)cc2n1,-9.5,38.7*,-1.4,17.1,1.0,87.4,13.5
CCCCC1=CC2=CC(=O)C(C)(OC(=O)c3cccs3)C(=O)C2=CO1 (stereo not drawn),-2.9,32.0*,9.0,36.6*,0.1,96.4,47.1*
COc1ccc(-c2csc(Nc3ccc(S(N)(=O)=O)cc3)n2)cc1,-4.5,44.9*,-0.9,8.3,0.3,87.8*,47.3
CC(C)C[C@@H]1COc2cc(NCCO)ccc2S(=O)(=O)N1,.,.,.,0.2,-0.9,.,.
COc1cccc(C(=O)Nc2ccc(N3CCN(S(C)(=O)=O)CC3)cc2)c1,-3.7,1.7,-0.5,-2.6,0.4,99.1,.
SMILES,bovine MsrA act,NadD block,DAGLB inh,rCAG RNA binder,MsrA inh,Pemphigus Ab inh,NadD inh conf
N#CC/C(N)=N/Nc1nc2ccccc2nc1Cc1ccccc1,-11.9,34.2*,4.3,24.2,-1.1,120.4,12.1
O=C(/C=C/c1cccs1)Nc1ccc(N2CCOCC2)c(S(=O)(=O)Nc2cc(Cl)ccc2Cl)c1,-11.4,33.5*,0.1,14.9,0.3,112.5,16.3
CNc1ccc(-c2cccc([N+](=O)[O-])c2)cn1,-2.5,8.4,.,1.0,1.1,.,.
CCC(c1ccc(OC)cc1)c1cn(C)c2ccccc12 (stereo not drawn),.,.,.,-0.9,.,.,.
CC(C)Sc1nc2sc3c(c2c2nnc(SCC(=O)NCc4ccco4)n12)CCCC3,-1.0,38.4*,-21.9,12.7,-0.2,.,37.2
Cc1cc(C)c(NC(=O)CN(C)C(=O)CCN2C(=O)C3CCCCC3C2=O)c(C)c1 (stereo not drawn),-3.9,0.9,-1.0,0.5,-0.8,100.1,.
O=C(Nc1nnc(-c2ccc3c(c2)OCCO3)o1)c1ccc(Cc2ccccc2)cc1,-1.5,48.3*,0.1,6.8,-1.6,96.0,7.9
Cc1ccc2[nH]c(C)c(CCNC(=O)c3cc4cc([N+](=O)[O-])ccc4oc3=O)c2c1,-4.0,33.1*,9.2,7.1,-0.1,96.7,4.8
Nc1[nH]c(C(=O)c2ccccc2)c(-c2ccc([N+](=O)[O-])cc2)c1C(=O)NCCc1c[nH]c2ccccc12,-9.0,43.5*,.,11.8,1.9,.,23.6
CCN1CCN(C(=O)CS(=O)(=O)Cc2nc(-c3cccc(OC)c3)oc2C)CC1,-4.2,1.4,0.1,-4.6,-1.4,103.3,.
CC(=O)Nc1ccc(NC2=Nc3ccccc3N3C2=Nc2c(c(C)nn2-c2ccccc2)C3c2ccccc2)cc1 (stereo not drawn),-9.6,37.1*,4.9,5.5,1.0,67.1,30.6
CCCCC1=CC2=CC(=O)C(C)(OC(=O)CCc3ccccc3)C(=O)C2=CO1 (stereo not drawn),1.0,65.9*,9.8,21.9,-0.6,96.3,38.9*
CCOC(=O)c1cnc(-n2nc(C)cc2C)nc1NNc1nc(-c2ccccc2)cc(-c2ccccc2)n1,-3.9,34.9*,-3.9,.,.,110.6,3.8
Cc1ccc(C(=O)NCCc2ccccc2)cc1,-1.6,1.0,0.7,.,.,120.5,.
